Laboratory results from the supplement of paper PMC6555819.

Legend:
Test in all cases: PBM binding z-score (relative to random genomic background probes); higher = stronger binding; sequences stand for … in GC…GCGATTGACAGCGTAGAATGAAGG
[1] = system: RARb homodimer (NR concentration 270 nM)
Method in brief: (§1)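 On custom Agilent 4×180K arrays, double-stranded probes with 34-nt variable regions carried direct-repeat seeds, single-nucleotide variants, half-site ablations or random human genomic background. Ligand-free nuclear receptor dimers were applied for 1 h, and binding was read with antibodies against each partner (one per run). Binding z-scores come from regression-normalized fluorescence, with the random background probes as reference.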

[2] = system: RARg:RXRa (NR concentration 270 nM, RXRa partner concentration 90 nM)
Method in brief: as §1

[3] = system: RARg homodimer (NR concentration 270 nM)
Method in brief: as §1

[4] = system: RXRa DBDmut IVT, anti-RXR (DBD mutation: RXRa K156A/R161A, NR concentration 90 nM)
Method in brief: as §1

[5] = system: RXRa homodimer (NR concentration 180 nM)
Method in brief: as §1

[6] = system: THRa:RXRa (NR concentration 90 nM, RXRa partner concentration 90 nM)
Method in brief: as §1

[7] = system: THRa homodimer (NR concentration 90 nM)
Method in brief: as §1

[8] = system: VDR homodimer (NR concentration 270 nM)
Method in brief: as §1

Sequence	PBM binding z-score [1]	PBM binding z-score [2]	PBM binding z-score [3]	PBM binding z-score [4]	PBM binding z-score [5]	PBM binding z-score [6]	PBM binding z-score [7]	PBM binding z-score [8]
ATCGAAAGGTCGTGAGGTGAGTAAACAGAAAGGC	2.71	4.68	4.11	1.25	4.91	3.31	1.1	0.838
CAAACTCGGTCACGAAAGGTCAAAGTCGAATGAC	5.24	7.03	7.47	1.9	7.26	4.47	1.09	3.28
CCTACTGGGCAATCAGGTCATTGATATCAACGTT	2.16	1.56	1.51	0.0815	1.06	3.13	2.55	1.29
CATACAGGGTCAGCTAGGCCAGAGTGGGGACGGC	3.76	4.58	4.75	1.4	4.23	3.12	1.52	1.59
CCTACTGGGCCATTCTGAGGTCATTGATCATATG	3.32	3.38	1.96	1.23	2.4	4.22	4.5	3.8
AGAATGAGGTTAAGATCAGGGAAACAGAATACAT	0.9	2.17	1.52	0.973	2.58	2.67	0.768	0.379
TCCAGTAGGTTACCAATGGGGCATTCAGCTTTCT	0.751	1.45	0.608	0.663	0.815	0.145	-0.653	-0.528
TCTCGGAGAACACGAAGGTCAGAGCTTTCCAGAG	2.86	1.7	1.58	0.25	1.61	1.18	-0.552	-0.097
CCGACTGGGGCATAAGGTTACCACAAGCCAGCCC	1.92	1.8	1.2	-0.196	1.32	2.04	1.37	0.195
CCTGCTAGGTAATGGTCAGCTAATCTACAGTATG	0.105	-0.00382	0.0688	-0.0204	-0.388	-0.173	-0.275	-0.364
GCTTGTAGATCAAGGTAAAGAAAGACTAAGCTAA	-0.851	-0.145	-0.335	-0.256	-0.197	0.48	-0.807	-0.505
CCGACTGGGGCAAGGTTACGATAACGCACAGCCA	1.22	1.18	1.56	-0.192	1.47	1.28	0.056	-0.241
TCAGACAGGGGAAGGTAACTCAGGTACGCAGTCG	0.725	0.0159	-0.128	1.16	0.547	1.38	1.02	0.491
TCTTGTGGATCAACAGGAGGTTAAGAAAGATCGA	0.619	1.18	0.266	0.248	0.985	1.01	-0.626	0.119
GCGACTGGGGCATCAGCAGGTTACAATAACTTAA	0.719	0.817	0.522	-0.00722	0.334	0.895	0.0253	-0.0954
TCTATTAGTTGTTTAGGGCAACCGAAACAGCGGA	0.623	0.681	0.7	0.754	0.557	1.07	0.864	0.463
TCTCGGAGGATACGAAAGGTCAGAGCTCGACATC	4.38	4.12	3.73	0.587	4.38	2.98	0.363	0.361
AATACAGGGTCAGCGTAGGCCAGAGTACGCACAG	3.36	4.93	4.67	1.69	4.84	3.98	0.9	1.65
CCTACTGGGCCAACGGTCATTGATTCCAATGCTC	1.45	0.293	0.841	-0.454	-0.191	-0.306	-0.382	-0.141
ACTATTAGTTGACTAAGGGCAACCGATACGACGC	1.55	0.953	1.33	0.698	0.794	1.72	0.967	0.874
CCTACTGGGCCAATCAGAGGTCATTGATCATATG	4.14	4.56	3.26	0.861	3.82	3.13	1.38	3.81
CGTCCAAGTTCAACTAAGGTAACGTAAAGCACGC	2.73	3.63	3.97	4.54	2.79	5.06	2.45	4.43
CTACCAAGGTGTACAAGGTCGTTGATTACTATTC	1.21	0.657	0.16	1.14	0.934	1.99	1.32	2.13
TCTAGTTGGTCACGGCGGTCACACACGACGGGTA	2.92	2.1	2.76	0.889	1.34	0.79	0.372	0.652
CCGAGTAGGTTATGGGGCCTTCAGGCAACGGTGA	0.593	0.0658	0.0449	-0.932	0.358	0.547	0.292	0.0348
ATCGAAAGGTCGTAAGGTGAGTATACAGAAAGGC	3.06	4.61	3.87	1.72	5.29	3.35	1.64	1.24
GCTTGCGGGTCAAAGGTTATAGCATGAATAGAAT	2.73	6.3	4.14	2.1	8.79	3.83	-0.22	0.927
ACTAGCACGCCAAGGGTCACTCAAGATTAGTCCG	3.93	3.88	3.91	1.02	3.73	2.86	0.515	1.49
TCATATAGGTAAAAGGTGTAAGTCGGTGTGGTAA	0.36	0.32	0.0311	1.55	0.644	0.0897	-0.167	0.313
